Results: the supplement of paper PMC6555819

Key:
Assay in all cases: PBM binding z-score (relative to random genomic background probes); higher = stronger binding; sequences stand for … in GC…GCGATTGACAGCGTAGAATGAAGG
[1] = tested on: FXR:RXRa (NR concentration 270 nM, RXRa partner concentration 90 nM)
Summary of the method: (§1)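 Regression normalization was applied to scanned fluorescence from custom Agilent 4×180K protein-binding microarrays. Before scanning, arrays were incubated 1 h with ligand-free nuclear receptor dimers, and binding was detected with antibodies against each partner (one per run). Binding z-scores use the random background probes as reference.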

[2] = tested on: LXRa:RXRa (NR concentration 270 nM, RXRa partner concentration 90 nM)
Summary of the method: as §1

[3] = tested on: LXRa homodimer (NR concentration 270 nM)
Summary of the method: as §1

[4] = tested on: LXRb:RXRa (NR concentration 270 nM, RXRa partner concentration 90 nM)
Summary of the method: as §1

[5] = tested on: LXRb homodimer (NR concentration 270 nM)
Summary of the method: as §1

[6] = tested on: PPARa:RXRa (NR concentration 270 nM, RXRa partner concentration 90 nM)
Summary of the method: as §1

[7] = tested on: PPARg:RXRa (NR concentration 180 nM, RXRa partner concentration 90 nM)
Summary of the method: as §1

[8] = tested on: PPARg:RXRa 270nM:90nM, anti-RXR (NR concentration 270 nM, RXRa partner concentration 90 nM)
Summary of the method: as §1

[9] = tested on: PPARg:RXRa 30nM:10nM, anti-RXR (NR concentration 30 nM, RXRa partner concentration 10 nM)
Summary of the method: as §1

[10] = tested on: PPARg:RXRa 90nM:30nM, anti-RXR (NR concentration 90 nM, RXRa partner concentration 30 nM)
Summary of the method: as §1

Row | Sequence | PBM binding z-score [1] | PBM binding z-score [2] | PBM binding z-score [3] | PBM binding z-score [4] | PBM binding z-score [5] | PBM binding z-score [6] | PBM binding z-score [7] | PBM binding z-score [8] | PBM binding z-score [9] | PBM binding z-score [10]
1 | AGAATGAGGTTACCAAAGCTCAGGGAAACGCTTG | 1.93 | 3.99 | -0.0854 | 1.96 | -0.341 | 3.46 | 2.2 | 2.57 | 0.532 | 1.81
2 | CGTCCACGGTCAAGGTCAGTGAAAGAGACTCGAA | 2.73 | 1.71 | -0.21 | 1.6 | -0.801 | 2.61 | 0.677 | 1.15 | -0.28 | 0.438
3 | CCTTACGGGTCACGAGGTTATAGCCCGACGAGCG | 6.99 | 4.42 | 0.302 | 3.77 | -0.0981 | 6.03 | 7.34 | 6.97 | 3.33 | 5.71
4 | ATCGAAAGGTTGACGAGGTGAGTATACACCGTTT | 1.11 | 0.773 | -0.233 | 0.764 | -0.00698 | 1.79 | 0.968 | 0.974 | 0.581 | 0.771
5 | AGAATTAGGTTACCAAAGATCAGGGAAACGCTTG | 0.207 | 4.78 | 0.162 | 1.15 | -0.0791 | 2.9 | 3.46 | 3.45 | 1.37 | 2.53
6 | ACAGACAGGTGAGTGTAGGTAACTCAGCTGGACG | 0.257 | -0.0272 | -0.446 | -0.538 | -0.878 | 0.215 | 0.458 | 0.248 | -0.279 | -0.0696
7 | GGAACGAGGGCAAAGTTGAAAGCATCTGTCGACG | 2.18 | 1.34 | -0.458 | 1.26 | -0.325 | 4.91 | 8.72 | 8.04 | 7.29 | 8.83
8 | TCGAGTAGGTTAGTCGGGGCCTTCAGCCAACATA | -0.352 | -0.131 | -0.672 | 0.0154 | -1.21 | 0.259 | -0.8 | 0.291 | 0.448 | 0.62
9 | CGTCCAAGGTCAGAGAGGACAGTGAATGCCGAGT | 4.64 | 3.42 | 0.241 | 2.28 | -0.021 | 3.85 | 2.24 | 2.75 | 0.355 | 1.59
10 | ATGTCTAGGTAACAAGTTCAGTGAAAGAGAGGAC | 0.658 | 0.774 | 0.395 | 0.727 | 0.845 | 1.28 | 1.06 | 1.07 | 0.33 | 1.12
11 | CGTCCAAGGTCAAGGTCAGTCAAAGAGACTCGAA | 7.71 | 5.91 | 1.64 | 4.85 | 1.09 | 5.93 | 6.39 | 5.98 | 2.6 | 4.69
12 | AGAATGAGGTTACCAAAGATCAGGGCAACGCTTG | 2.12 | 6.55 | -0.189 | 3.11 | -0.372 | 3.61 | 3.06 | 3.12 | 1.15 | 2.34
13 | CCTACTGGGCCACGAATGGTCATTGATTCAGTGA | -0.465 | -0.465 | -0.579 | -0.606 | -1.07 | 0.398 | 1.18 | 1.19 | -0.142 | 0.398
14 | GCATATACGTAATACAAGGTGAAAGTCCGATTGT | 0.409 | 0.28 | 0.383 | 0.441 | 0.0307 | 0.855 | 0.906 | 0.499 | 0.287 | 0.554
15 | GATACAGGGTCAGCTAGAGGCCACAGTATGGAAA | 4.67 | 3.33 | -0.234 | 2.65 | -0.958 | 4.64 | 4.12 | 3.58 | 1.09 | 2.68
16 | ATCTCTTGGTAAAAGTTCAGTGAATCCCGAGGAT | 0.493 | 1.23 | 1.42 | 0.868 | 1.09 | 1.58 | 1.87 | 4.15 | 1.88 | 3.88
17 | AGTCAAAGTTCGTCTAGGTAACGTAAGATATGCT | 1.46 | 1.16 | 0.363 | 0.787 | -0.0526 | 1.84 | 2.79 | 3.39 | 1.44 | 2.71
18 | CCAGACAGTTGAGAAGGTAACTCAGCCTCGATTA | 0.18 | 0.172 | 0.398 | 0.125 | 0.336 | 0.142 | 0.175 | -0.218 | 0.0704 | 0.0662
19 | CCGACTGGGGCATAAGGTTACCATGAGCCAGCCC | 0.192 | 1.36 | -0.247 | 0.153 | -1.3 | 1.9 | 2.48 | 3.24 | 1.36 | 2.8
20 | ACTAGTTGGTCATCTGAGGTCACACACAATTCGG | 3.47 | 5.26 | 5.1 | 4.09 | 1.65 | 3.98 | 2.52 | 2.62 | 1.13 | 2.05
21 | TGAATGAGGTTATAAGATCATGGAACGTTGCAAA | 1.6 | 1.52 | -0.175 | 1.37 | 0.0257 | 3.04 | 1.65 | 2.41 | 1.02 | 1.78
22 | CCAACTAGGTCAAAGGTCAAAGTCGAGCCAACCA | 8.45 | 7.12 | 5.59 | 7.28 | 3.01 | 7.64 | 13.6 | 10.9 | 13.2 | 12.7
23 | ATCTCTGGGTAAGACTCAGTTCAGTGAAGAACGC | 0.0881 | 0.209 | 0.369 | 0.319 | 0.684 | 0.1 | 0.0592 | 0.276 | 0.108 | 0.0741
24 | TGAATGAGATTATAAGATCAGGGAACGTTGCAAA | -0.81 | -0.599 | -0.661 | -0.508 | -0.369 | -0.202 | 0.324 | 0.0746 | 0.527 | 0.406
25 | GCTATTAGTAGAAAGGGCAACCGAATGATTCTCG | -0.219 | 0.182 | -0.00158 | 0.187 | -0.195 | 1.42 | 2.17 | 3.71 | 1.81 | 3.54
